Results filed as inconclusive are left out. Entries that show only a call come without a potency. The source made the active and inactive calls. Calls come from the whole dose curve; as a rule, active = well fitted inhibition curve with a large enough effect; inconclusive = small, poorly fitted or top-dose-only effect; inactive = no such curve, though single readings can be large or run the other way.
Potency is the fitted concentration of half-maximal effect.

The test concerns Zika virus NS2B-NS3 protease (unlinked). The experiment in a line: Optimization of GU AMC qHTS for Zika virus inhibitors: Unlinked NS2B-NS3 protease assay (AID 1347151). Note: nearly all actives have a fitted effect of over 80% in size. The note with it: recombinant ZIKV NS2B-NS3 protease, fluorogenic AMC substrate; series mostly up to 52.5 µM. The source says:
Avindra Nath, Ph.D., National Institute of Neurological Disorders and Stroke (NINDS), Bethesda, MD
Radhakrishnan Padmanabhan, Ph.D., Georgetown University (GU), Washington D.C.
Zika Virus causes congenital defects, including microcephaly and is associated with Guillain-Barre syndrome, eningoencephalitis and myelitis in infected adult. […] Using a target-based approach, we hope to establish a screening paradigm to uncover novel, cell-active NS2B-NS3 protease (Zika Virus) specific inhibitors from NCATS' collection of small molecules using qHTS.
Early Translation Branch (ETB)
National Center for Advancing Translational Sciences (NCATS), Rockville, MD
National Institute of Health (NIH), Bethesda, Maryland
Padmanabhan lab provided the NS2B hydrophilic domain and NS3 protease domain in a noncovalent complex used for the unlinked assay. Control compound aprotinin is obtained from Thermo Scientific (#78432; Waltham, Massachusetts). NS2B-NS3 AMC substrate (Bz-Nle-Lys-Arg-Arg-AMC; Nle-KRR-AMC) purchased from Bachem (#I-1995; Torrance, CA). Ac-VKTGKR-AMC purchased from Genscript or Bachem, Ac-FAAGKR-AMC purchased from Genscript, Ac-GLVKRR-AMC purchased from Genscript, Ac-LKKR-AMC purchased from Genscript.
GU AMC unlinked NS2B-NS3 protease qHTS protocol:
Briefly, 3 microL of Zika virus unlinked NS2B-NS3 protease (25 nM for linked final concentration), in assay buffer (10 mM Tris-HCl pH 8.0 with 0.01% Tween 20) was dispensed into a 1,536-well solid-bottom black plate (Greiner Bio One, Monroe, NC). Twenty-three nL of compounds (final concentration range 7.28 nM to 114 microM) or control Aprotinin (final concentration range 3.47 nM to 114 microM) were transferred via Wako Pin-tool (Wako Automation, Richmond, VA). […] Plates were then read immediately on a ViewLux High-throughput CCD imager (PerkinElmer, Waltham, MA) equipped with standard UV fluorescence optics (340(30) nm excitation, 450(20) nm emission) then incubated (room temperature, protected from light) for 15 minutes (~20% conversion). The change in fluorescence intensity over the 15-minute reaction period was normalized against no-inhibitor and no-enzyme controls and the resulting percent inhibition data were fitted to a 4-parameter Hill equation. Aprotinin was used as the intraplate control.
(Quantitative high-throughput screening tests each substance at several concentrations.)
`NCCCCN=C(N)N`: the Potency entry is “inactive”.
In the case of `Oc1cc2c(cc1O)C(c1ccccc1)CNCC2` (stereo not given), the Potency entry was “inactive”.
To `N=C(N)SCCN` belongs “inactive”; to `Cn1c(=O)c2c(nc(/C=C/c3cccc(Cl)c3)n2C)n(C)c1=O`, 11.9 µM (active); to `CC(C)(CO)Cc1cc(C(C)(C)C)c(O)c(C(C)(C)C)c1`, “inactive”.
On to `NC1CCN(O)C1=O` (stereo not given), for which the Potency result is “inactive”.
The value for `C/C(=C\c1ccc(C(=O)O)cc1)c1ccc2c(c1)C(C)(C)CCC2(C)C` was 10.6 µM (active); that for `COc1cc(C(O)CO)ccc1O` (stereo not given) was “inactive”.
The value for `N#Cc1cc2nc(O)c(O)nc2cc1[N+](=O)[O-]` was “inactive”; that for `COC(=O)C(C)(N)Cc1ccc(O)cc1` (stereo not given) was “inactive”; that for `CCCCCCC(=O)OC1CC(C)(C)NC(C)(C)C1` was “inactive”.
To `O=C(O)C1=CCNCC1` belongs “inactive”; to `CC(/C=C/c1cccc(Oc2ccc(F)cc2)c1)N(O)C(N)=O` (stereo not given), “inactive”; to `C[C@@]1(C2CCCC2)Cc2cc(OCC(=O)O)c(Cl)c(Cl)c2C1=O`, “inactive”.
Regarding `CCCn1c(=O)c2c(ncn2C)n(CCC)c1=O`, the Potency result was “inactive”.
To `NCC(O)c1ccc(O)c(O)c1` (stereo not given) belongs “inactive”; to `O=C(O)C1=CC(=C(c2ccc(O)c(C(=O)O)c2)c2ccc(O)c(C(=O)O)c2)C=CC1=O`, 21.2 µM (active); to `Cc1nc2n(c(=O)c1CCN1CCC(c3noc4cc(F)ccc34)CC1)CCCC2O` (stereo not given), “inactive”.
The value for `CO/N=C(\C(=O)N[C@@H]1C(=O)N2C(C(=O)O)=C(CSc3nc(=O)c(O)nn3C)CSC12)c1csc(N)n1` (stereo not given in full) was “inactive”.
To `CC(C)NC[C@H](O)COc1ccc(CC(N)=O)cc1` belongs “inactive”; to `Cc1cc(Cn2cnc3c2C[C@@H](C(=O)O)N(C(=O)C(c2ccccc2)c2ccccc2)C3)ccc1N`, “inactive”.
`CCCCC[C@H](CC(=O)NO)C(=O)N[C@H](C(=O)N1CCC[C@H]1CO)C(C)C`: the Potency entry was “inactive”.
The value for `O=C(O)CCC/C=C\C[C@@H]1[C@@H](/C=C/[C@H](O)C2Cc3ccccc3C2)[C@@H](F)C[C@@H]1O` was “inactive”.
The value for `CCOC(=O)C12CC1/C(=N/O)c1ccccc1O2` (stereo not given) was “inactive”.
The value for `O=c1oc(Cl)c(Cl)c2ccccc12` was “inactive”.
In the case of `Nc1ncnc2c1c(-c1ccc(Oc3ccccc3)cc1)cn2C1CCCC1`, the Potency was 23.8 µM (active).
The value for `CC(=O)NCCc1c[nH]c2ccc(O)cc12` was “inactive”; that for `C=C1C[C@@]23CC[C@H]4[C@@](C)(CCC[C@@]4(C)C(=O)OC4OC(CO)C(O)C(O)C4O)[C@@H]2CC[C@]1(OC1OC(CO)C(O)C(O)C1OC1OC(CO)C(O)C(O)C1O)C3` (stereo not given in full) was “inactive”; that for `CN[C@H](CC(=O)O)C(=O)O` was “inactive”.
The value for `Cc1nc(N=Nc2cc(S(=O)(=O)O)c3cc([N+](=O)[O-])cc(S(=O)(=O)O)c3c2)c(COP(=O)(O)O)c(C=O)c1O` was 26.7 µM (active).
The value for `O=C(O)c1cc2cc(F)ccc2[nH]1` was 26.7 µM (active).
`NCCNS(=O)(=O)c1cccc2c(Cl)cccc12`: the Potency result was “inactive”.
For the compound `COc1cccc(OC)c1OCCNCC1CSc2ccccc2O1` (stereo not given), the Potency result was “inactive”.
To `NC(=Nc1ccccc1)NC(=O)c1nc(Cl)c(N)nc1N` belongs 26.7 µM (active); to `CNCCNS(=O)(=O)c1cccc2cnccc12`, “inactive”.
To `COC(=O)[C@H](NC(=O)c1cc(-c2ccccc2)nc2ccccc12)c1ccccc1` belongs 23.8 µM (active); to `C#CC(N)CCC(=O)O` (stereo not given), “inactive”; to `COc1ccc2c(c1)c(CC(=O)O)c(C)n2C(=O)c1ccccc1`, “inactive”.
On to `COc1cc(N)c(Cl)cc1C(=O)OCCN1CCCCC1`, for which the Potency result is “inactive”.
The value for `CC(N)=O` was “inactive”.

These data come from PubChem BioAssay (NCATS).
